Among all 290,000 compounds or so, about 1,000 (0.34%) were called active. Rule as the data show it: active = inhibition above about 50% (passing the limit was not always enough); inconclusive = no clear call, values can overlap the other calls. Only a selection was taken, and actives are over-represented in it overall.

For the assay, the target named is SUMO-conjugating enzyme UBC9 (Homo sapiens) (UniProt P63279). Nature of the assay: blockers of SAE1/SAE2–UBC9 SUMO transfer – biochemical, HTRF, uHTS, primary screen (AID 2006). Particulars: HTRF SUMOylation assay, SAE1/SAE2 + UBC9, in vitro, at 35 µM, stronger effect = higher value. For orientation: TR-FRET usually uses a lanthanide donor and a delayed reading to cut background.
Sequence of SUMO-conjugating enzyme UBC9 (Homo sapiens) (P63279 whole entry, looked up): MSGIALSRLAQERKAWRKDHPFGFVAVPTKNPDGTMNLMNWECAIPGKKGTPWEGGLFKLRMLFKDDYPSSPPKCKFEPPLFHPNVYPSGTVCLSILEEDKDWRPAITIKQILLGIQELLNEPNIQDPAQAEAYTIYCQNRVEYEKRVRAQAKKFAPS

Regarding `Cc1cccc(OCC(O)Cn2c(N3CCCCC3)nc3c2c(=O)[nH]c(=O)n3C)c1` (stereo not given), the inhibition was 20.6% (inactive).
Consider `Cc1c(C)c(C)c(S(=O)(=O)N2CCC3(CC2)OCCO3)c(C)c1C`, for which the inhibition is 0.4% (inactive).
For `COCCN(CCOC)S(=O)(=O)c1ccc(C(=O)Nc2nc3c(s2)CCc2ccccc2-3)cc1`, the inhibition is 67% (active). In addition, the inhibition (average of repeat tests) was determined as 53%.
As for `CCCC(=O)Nc1cccc(-c2cn3ccsc3n2)c1`, the inhibition is -25.1% (inactive).
On the same count and under the same terms, to `O=c1[nH]c2c(c(=O)n1Cc1ccccc1)CCC2` belongs 14.7% (inactive); to `CCc1nccn1CCC(=O)N1CCCC(N2CCN(c3ccccc3F)CC2)C1` (stereo not given), 4.2% (inactive).
`CCC(=O)Nc1nnc(S(=O)(=O)N(CC(C)C)c2ccccc2)s1`: the inhibition was -0.8% (inactive).
The same measure, in the same setting: to `O=C(O)c1ccccc1NC(=O)c1ccccc1-c1ccccc1C(=O)O` belongs 9% (inactive); to `Cc1ccc(C)c(NC(=O)NNC(=O)c2ccc3ccccc3c2O)c1`, 4.2% (inactive); to `CCOc1ccc(N(CC(=O)NCCc2ccc(F)cc2)S(=O)(=O)c2ccccc2)cc1`, -1.5% (inactive).
The same measure, in the same setting: then `CC1CCCCN1C(=O)CCS(=O)(=O)Cc1ccccc1` (stereo not given), with 18.6% (inactive); and `O=C(CCCN1C(=O)/C(=C/c2ccco2)SC1=S)Nc1ccccc1`, with 23.1% (inactive); and `Cc1ccc(S(=O)(=O)c2c(N)n(C)c3nc4ccccc4nc23)cc1`, with 18.6% (inactive).
`CC(=O)Nc1ccc(-c2cn3cccnc3n2)cc1`: the inhibition was 55.4% (active). Also, the inhibition (average of repeat tests) came out at 53.3%.
Consider `CC(CC(=O)N1CCN(S(=O)(=O)c2ccccc2)CC1)n1cncn1` (stereo not given), for which the inhibition is 14.6% (inactive).
On to `Cc1ccc2nc(-c3ccncc3)cc(C(=O)Nc3ccc4c(c3)OCCO4)c2c1`, for which the inhibition was 23.4% (inactive).
`O=C(NCCCn1ccnc1)C1CCCN(S(=O)(=O)c2cc(Cl)ccc2Cl)C1` (stereo not given): the inhibition was -5.4% (inactive).
The same measure, in the same setting: then `Oc1ccccc1C1=NN(c2ccccc2)C(c2ccccc2)C1` (stereo not given), with 11% (inactive); and `COc1ccc(OC)c(NC(=O)Cc2cccs2)c1`, with 8% (inactive).
Same read-out and setting: then `CC(C)[C@H](NC(=O)N1c2ccccc2NC(=O)[C@@H]1C(C)C)C(=O)N[C@H](C(=O)O)c1ccccc1`, with 12.1% (inactive); and `CN(C)S(=O)(=O)c1cccc(-c2nn(-c3ccccc3)cc2/C=C2\SC(=S)N(CC(=O)O)C2=O)c1`, with 37.3% (inactive); and `COC(=O)CNC(=O)c1cc(-c2ccncc2)nc2ccccc12`, with 0.8% (inactive).
The same measure, in the same setting: then `Cc1ccc(/C=C/C(=O)Nc2ccc([N+](=O)[O-])c(NC(=O)/C=C/c3ccc(C)o3)c2)o1`, with 74.6% (active); and `CNC(=S)N/N=C/c1ccc(OCc2ccccc2)c(Br)c1`, with 11.3% (inactive); and `CCCCCC(=O)Nc1ccc(S(=O)(=O)Nc2ccc(Cl)nn2)cc1`, with 2.3% (inactive).
For `Cc1ccc(-c2nn(-c3ccccc3)cc2/C=C2\SC(=S)N(CCCCCC(=O)O)C2=O)o1`, the inhibition was 55.1% (active). For the same molecule, the inhibition (average of repeat tests) was 59.6%.
On to `COc1ccccc1NC(=O)CSc1nc2sc3c(c2c(=O)n1-c1ccccc1)CCN(C)C3`, for which the inhibition is -8.5% (inactive).
Still for that read-out and setting: then `O=C(Nc1ccccc1N1CCCC1)c1ccc2ccccc2c1`, with 1.5% (inactive); and `O=C(Nc1ccccc1Cl)/C(Cl)=C(\Cl)S(=O)c1ccccc1` (stereo not given), with 57% (active).
Same read-out and setting: then `CCN(CC)CCn1c(N)c(S(=O)(=O)c2ccccc2)c2nc3ccccc3nc21`, with 11.7% (inactive); and `CC(C)(C)c1ccc(C(=O)NCCn2c(N)c(C#N)c3nc4ccccc4nc32)cc1`, with 27.7% (inactive).
The same measure, in the same setting: to `Cc1c(Cc2ccccc2)c(=O)oc2cc(OCC(N)=O)ccc12` belongs 3.3% (inactive); to `COc1ccc(CN2CCNC(=O)C2CC(=O)NCc2cn[nH]c2-c2ccccc2)c(F)c1` (stereo not given), -2.8% (inactive).
As for `COC(=O)c1nc2n(n1)C(c1ccc([N+](=O)[O-])cc1)C(C(=O)Nc1ccc(Cl)cc1)=C(C)N2` (stereo not given), the inhibition was 56.7% (active). The inhibition (average of repeat tests) amounted to 44.5%.
For `Cc1cc2nc3c(=O)n(Cc4ccccc4)c(=O)[nH]c3nc2cc1N`, the inhibition was 51.4% (active).
On the same count and under the same terms, to `O=c1onc(-c2c(F)cccc2F)n1-c1ccccc1Cl` belongs -6.5% (inactive).
The same measure, in the same setting: to `Cc1cccc(N(CC(=O)N=Nc2c(O)[nH]c3ccccc23)S(C)(=O)=O)c1C` belongs -5.8% (inactive); to `CN1C(=O)/C(=C/c2ccco2)SC1=Nc1cccc(C(=O)O)c1`, 52.8% (active); to `COc1ccc(-c2nn(-c3ccccc3)cc2/C=C2/SC(=S)N(CCCC(=O)O)C2=O)c(C)c1`, 44.1% (inactive).
As for `COc1ccc(-n2nc(C(=O)NCC(=O)N3CCC(C(N)=O)CC3)c3ccccc3c2=O)cc1OC`, the inhibition was -4.6% (inactive).
The same measure, in the same setting: then `COc1ccc(CCNC(=O)CCCCCNC(=O)N2CCn3c2nc2ccccc23)cc1OC`, with 15.4% (inactive); and `Cc1cccc(C(=O)Nc2ccc(Oc3cnccn3)cc2)c1`, with 10.4% (inactive); and `COc1ccc(S(=O)(=O)Nc2ccc(O)c(Sc3nc4ccccc4s3)c2)cc1`, with -0.5% (inactive).
In the case of `Brc1ccccc1C1Nc2cccc3cccc(c23)N1`, the inhibition is 69.7% (active).
On the same count and under the same terms, to `CCOC(=O)c1c(-c2ccccc2)oc2cc(Br)c(O)cc12` belongs 6.4% (inactive).
Same read-out and setting: then `CCOCc1nnc(NC(=O)CCS(=O)(=O)Cc2ccccc2)s1`, with 0.9% (inactive); and `O=C(c1cccnc1)N1CCN(S(=O)(=O)c2cccs2)CC1`, with -2% (inactive); and `CCOC(=O)c1c(C)[nH]c(C(=O)NCc2ccccc2OC)c1C`, with 21.6% (inactive).
Still for that read-out and setting: to `FC(F)(F)Oc1ccc(-c2cn3cccnc3n2)cc1` belongs 24.2% (inactive).
As to `CCOC(=O)c1c(-c2ccccc2)oc2cc(Br)c(O)c(C=O)c12`, the inhibition was -19% (inactive).
Still for that read-out and setting: to `O=C(COC(=O)c1cccs1)Nc1ccccc1Cl` belongs -14.2% (inactive); to `COC(=O)COc1ccc2c(c1C)O/C(=C\c1ccco1)C2=O`, 16.9% (inactive); to `Oc1c(Cl)cc(Cl)c(Cl)c1Cc1c(O)c(Cl)cc(Cl)c1Cl`, 71.9% (active).
For the molecule `O=C(Nc1ccc(Br)cc1)c1cc(S(=O)(=O)Nc2ccccn2)ccc1Cl`, the inhibition was 3.5% (inactive).
For `Cc1c(Cl)cccc1NC(=O)CCC(=O)N/N=C/c1ccco1`, the inhibition is -5.3% (inactive).
With `CCC(=O)Nc1c(S(=O)(=O)c2ccccc2)c2nc3ccccc3nc2n1Cc1ccccc1`, the inhibition was 98.2% (active).
On the same count and under the same terms, then `COc1ccc(N(C)C(=O)C2CCN(S(=O)(=O)c3cccc4nsnc34)CC2)cc1`, with 11.4% (inactive); and `COc1ccc2oc(=O)c(C(=O)NCc3ccccn3)cc2c1`, with 31.2% (inactive); and `COC(=O)C1=C(C)NC(=O)CC1c1ccccc1OC` (stereo not given), with 10.4% (inactive).
As to `COc1ccc(Cc2n[nH]c(=S)n2NC(=O)Nc2ccc(C)cc2)cc1`, the inhibition was 68.1% (active). Further, the inhibition (average of repeat tests) was 49.6%.
As for `O=C(N/N=C/c1cc(Cl)cc([N+](=O)[O-])c1O)C(O)(c1ccccc1)c1ccccc1`, the inhibition is -22% (inactive).
Still for that read-out and setting: then `CN1CCC(=O)N([C@H](CO)Cc2ccccc2)CC1`, with 13% (inactive); and `COc1ccc(C2NC(=O)N(C)C(C)=C2[N+](=O)[O-])cc1` (stereo not given), with -5.6% (inactive); and `O=S(=O)(c1ccc(Br)c2ccccc12)N1CCOCC1`, with 2.6% (inactive).
For `O=C(Nc1ccccc1Cl)Nn1cnnc1`, the inhibition is 10.4% (inactive).
Take `O=C(/C=C/c1ccc(Cl)cc1)NCCCn1ccnc1`: the inhibition is 12.9% (inactive).
The same measure, in the same setting: then `O=C(O)C1CCCCC1C(=O)N1CCN(S(=O)(=O)c2ccc(F)cc2)CC1` (stereo not given), with 9.5% (inactive).
In the case of `COc1cccc(-n2c(=S)sc3c(=O)n(-c4ccccc4C)c(SCC(=O)O)nc32)c1`, the inhibition is 6.2% (inactive).
Consider `CCOCc1nnc(NC(=O)CCC2CCCCC2)s1`, for which the inhibition was 10.6% (inactive).
Same read-out and setting: to `O=C(O)CCCn1cc(NC(=O)COc2cccc(Cl)c2)cn1` belongs 11.5% (inactive).
The same measure, in the same setting: then `CC(NC(=O)Nc1cccc([N+](=O)[O-])c1)c1ccc2c(c1)OCO2` (stereo not given), with 3% (inactive).
For `CC1CCN(S(=O)(=O)c2ccc3c(c2)n(C)c(=O)n3C)CC1`, the inhibition was 6.7% (inactive).
On to `Cc1ccnc(NS(=O)(=O)c2ccc(NC(=O)c3oc4ccc(F)cc4c3C)cc2)n1`, for which the inhibition is 15.4% (inactive).
Same read-out and setting: to `Cc1ccc(-n2ncc(C(=O)NC3CC3)c2C2CCN(C(=O)OC(C)(C)C)CC2)c(C)c1` belongs -2.6% (inactive); to `COCCNC(=O)c1ccc2nc(Cc3ccc(OC)c(OC)c3)oc2c1`, 4.2% (inactive).
Regarding `Cc1ccc2nc(-c3ccncc3)cc(C(=O)Nc3ccc(OC(F)F)cc3)c2c1`, the inhibition was 61.9% (active).
The same measure, in the same setting: then `Cc1cccc(N=C2NC(=O)/C(=C/c3cn(C)c4ccccc34)S2)c1`, with 12.3% (inactive).
For the molecule `CC(=O)N/C(=N/c1nc(C)cc(C)n1)Nc1ccc(F)cc1F`, the inhibition is 10.8% (inactive).
Consider `O=C(O)c1cccc(S(=O)(=O)Nc2ccc(O)cc2Sc2nc3ccccc3s2)c1`, for which the inhibition is -14.5% (inactive).
The same measure, in the same setting: to `O=C(NCc1ccccc1Cl)C1CCCN1S(=O)(=O)c1ccc(F)cc1` (stereo not given) belongs 9.8% (inactive); to `O=C(N/N=C/c1cccc(OCc2ccccc2)c1)c1ccc(Br)o1`, 4.8% (inactive).
Still for that read-out and setting: to `COc1ccc(NC(=O)CC(NC(C)c2ccccc2)C(=O)O)cc1` (stereo not given) belongs 6.5% (inactive).
For the molecule `Nc1c(NCCc2ccccc2)c2ccccc2oc1=O`, the inhibition was 6.6% (inactive).
Still for that read-out and setting: to `Cc1nc2c(c(=O)n1Cc1ccco1)c1nc3ccccc3nc1n2Cc1ccccc1` belongs 31.7% (inactive).
For `CCOC(=O)CN(C(=O)COc1nc(C)cc(C)c1C#N)c1ccc(Cl)cc1`, the inhibition is 16.2% (inactive).
On the same count and under the same terms, then `COc1ccc(C(=O)CC(=O)c2ccc(C)cc2)c(O)c1`, with -0.3% (inactive); and `O=C1CN(C(=O)c2cc(F)cc(F)c2)c2ccccc2N1`, with 6.7% (inactive).
The same measure, in the same setting: then `COC(=O)c1cc(OCC(=O)NC2CCCc3ccccc32)cc(C(=O)OC)c1` (stereo not given), with 11.7% (inactive); and `Cc1nn(Cc2ccccc2)c(C)c1NS(=O)(=O)c1ccccc1`, with 3.7% (inactive); and `O=C(CN1CCN(S(=O)(=O)c2ccc(F)cc2)CC1)NC1CC1`, with 8.8% (inactive).
On the same count and under the same terms, to `O=C(Cc1c(Cl)cccc1Cl)NC1CC1` belongs 11% (inactive); to `CCOC(=O)c1c(C)[nH]c2c1-c1ccccc1C(=O)C2=O`, 86.9% (active).
As for `O=c1oc2cc(O)ccc2cc1-c1ccc(F)cc1`, the inhibition is 50.3% (active). Further, the inhibition (average of repeat tests) was found to be 56%.
Take `COCCOC(=O)C1=C(C)Nc2nc(C)nn2C1c1ccccc1` (stereo not given): the inhibition was -5% (inactive).

The inhibition is the relative decrease from the control value, in per cent.

The values above are taken from PubChem BioAssay AID2006 (Sanford-Burnham Center for Chemical Genomics, 2009).
